# Reference: PubChem BioAssay (Tox21)
# Inconclusive results are not listed. A call without a number means that no potency is given here. Active and inactive are the calls of the source. Calls follow the shape of the full dose curve.
# Molecular target: Retinoic acid receptor RXR-alpha (Homo sapiens) (UniProt P19793)
# Assay: qHTS assay to identify small molecule agonists of the RXR signaling pathway (AID 1159527); also: nearly all actives have a fitted effect of over 35% in size
# Details: HEK293T RXRa-UAS-bla, beta-lactamase ratio, 16 h; series mostly up to 76.8 µM
# From the text: U.S. Tox21 Program National Center for Advancing Translational Sciences [NCATS] NIH Chemical Genomics Center [NCGC] U.S. Environmental Protection Agency [EPA] National Institutes of Environmental Health Sciences [NIEHS] National Toxicology Program [NTP] U.S. Food and Drug Administration [FDA] Tox21 Assay Overview: The Retinoid X receptor (RXR), a nuclear hormone receptor expressed in liver, spleen, placenta, epidermis, central nervous system. These receptors are able to form homo and heterodimers with other nuclear receptors and due to this heterodimerizing ability, RXR functions as master regulators producing diverse physiological effects. Three subtypes of RXR exist; alpha, beta and gamma. Retinoid X receptor alpha (RXR-alpha) has potential roles in metabolic signaling pathways, skin alopecia, dermal cysts, cardiac development, insulin sensitization etc. Therefore screening environmental chemicals on RXR-alpha signaling can be used for the studies focused on such therapeutic applications. For quantification of RXR-alpha ligands signaling, GeneBLAzer RXR alpha-UAS-bla HEK 293T (Life Technologies, Carlsbad, CA) cells containing a beta-lactamase reporter-gene under control of Retinoid X receptor-alpha response element were used to screen Tox21 10K library.
# Tox21 Assay Protocol Summary: RXR-alpha HEK 293T cells were dispensed at 2,000 cells/6 uL of assay medium containing 2% charcoal-stripped FBS using a Multidrop Combi (ThermoFisher Scientific, Waltham, MA) dispenser. The assay was performed in black wall/clear-bottom 1536-well plates (Greiner Bio-One North America Inc. Monroe, NC). 9-cis retinoic acid was used as a positive control in the agonist mode screen. After the assay plates were incubated at 37 C and 5% CO2 for 5 hr, 23 nL of compounds dissolved in DMSO, positive controls or DMSO only were transferred to the assay plate by a Pintool station (Kalypsys, San Diego, CA). The assay plates were incubated at 37 C and 5% CO2 for 16 hr. One uL of LiveBLAzer B/G FRET substrate (Life Technologies) was added using a Flying Reagent Dispenser (Aurora Discovery, San Diego, CA) and the plates were incubated at room temperature for 2 hr. Fluorescence intensity (405 nm excitation, 460/530 nm emission) was measured using an Envision plate reader (PerkinElmer, Shelton, CT).
# Potency is read from the fitted curve at half-maximal effect.
# Retinoic acid receptor RXR-alpha (Homo sapiens), sequence (P19793 whole entry, looked up): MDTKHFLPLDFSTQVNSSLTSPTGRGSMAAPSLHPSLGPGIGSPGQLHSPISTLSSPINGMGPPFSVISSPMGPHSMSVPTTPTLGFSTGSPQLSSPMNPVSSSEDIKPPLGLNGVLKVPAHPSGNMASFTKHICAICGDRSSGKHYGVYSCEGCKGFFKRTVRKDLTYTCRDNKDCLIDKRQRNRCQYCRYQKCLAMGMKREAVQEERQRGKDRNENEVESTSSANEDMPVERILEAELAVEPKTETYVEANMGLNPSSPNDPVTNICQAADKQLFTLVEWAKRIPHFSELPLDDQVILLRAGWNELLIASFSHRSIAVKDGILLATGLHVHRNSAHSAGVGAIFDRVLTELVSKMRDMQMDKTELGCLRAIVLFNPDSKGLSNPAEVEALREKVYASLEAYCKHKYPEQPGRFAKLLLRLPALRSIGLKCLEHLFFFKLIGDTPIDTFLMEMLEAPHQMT
Compound,Potency,activation
CN(C1CCCCC1)C1CCCCC1,inactive,–
Cc1ccc2c(C)cccc2c1,inactive,–
CC1(C)[C@H](C(=O)O[C@H](C#N)c2cccc(Oc3ccccc3)c2)[C@@H]1C=C(Br)Br,inactive,–
C=CCN1C[C@H](C)N([C@H](c2ccc(C(=O)N(CC)CC)cc2)c2cccc(OC)c2)C[C@H]1C,inactive,–
Nc1c(Br)cc(Br)c2c1C(=O)c1ccccc1C2=O,–,1.05% [at 15.8 µM] (inactive)
O=C(Cc1ccccc1)OCCc1ccccc1,inactive,–
Cc1ccc(N)c(C)c1,inactive,–
CN[C@@H](C)[C@H](O)c1ccccc1,inactive,–
NP(N)(=O)NC(=O)c1ccc(F)cc1,inactive,–
Nc1ccccc1C(=O)OCC(O)CO (stereo not given),inactive,–
CC(Cc1ccccc1)NCc1ccccc1Cl (stereo not given),inactive,–
FC(F)OC(F)(F)C(F)Cl (stereo not given),inactive,–
CC(CC(C(N)=O)(c1ccccc1)c1ccccc1)N(C)C (stereo not given),inactive,–
CC(=O)OC(c1ccccc1)C(Cl)(Cl)Cl (stereo not given),inactive,–
COc1ccc2c(c1OC)C(=O)O[C@H]2[C@@H]1c2cc3c(cc2CCN1C)OCO3,inactive,–
OC[P+](CO)(CO)CO,inactive,–
O=C(O)C(O)C(O)C(=O)O (stereo not given),inactive,–
C[N+]1(CCF)[C@@H]2CC[C@H]1CC(OC(=O)C(O)(c1ccccc1)c1ccccc1)C2 (stereo not given in full),inactive,–
CC1(C)CC(=O)CC(C)(C)N1[O],inactive,–
CN1CC[C@]23c4c5ccc(O)c4O[C@H]2[C@@H](O)CC[C@H]3[C@H]1C5,inactive,–

Compound,Potency,activation
CC[N+]1(C)CCCC(OC(=O)C(O)(c2ccccc2)c2ccccc2)C1 (stereo not given),inactive,–
CCCCCl,inactive,–
COC(=O)C1(O)c2ccccc2-c2ccccc21,inactive,–
CN(C)C(=O)Nc1cccc(OC(=O)NC(C)(C)C)c1,inactive,–
O=C(O)COc1cc(Cl)c(Cl)cc1Cl,24.6 µM (active),–
CCOP(=O)(O)C(N)=O,inactive,–
O=C(Cc1ccccc1)c1ccccc1,inactive,–
CCc1ccccc1N,inactive,–
CN(C)N,inactive,–
O=C(NCNC(=O)NC1C(=O)NC(=O)N1CO)NC1C(=O)NC(=O)N1CO (stereo not given),inactive,–
C[Si](Cn1cncn1)(c1ccc(F)cc1)c1ccc(F)cc1,inactive,–
CCN(C(C)=O)c1cccc(-c2ccnc3c(C#N)cnn23)c1,inactive,–
Cc1nc(N(C)C)nc(OC(=O)N(C)C)c1C,inactive,–
O=CC=O,inactive,–
OCC1CO1 (stereo not given),inactive,–
COP(=O)(OC)OC(Br)C(Cl)(Cl)Br (stereo not given),inactive,–
CC(O)CN1CCN(CC(=O)[O-])CCN(CC(=O)[O-])CCN(CC(=O)[O-])CC1.[Gd+3] (stereo not given),inactive,–
CCCCC#N,inactive,–
CC(C)(C#N)C(C)(C)C#N,inactive,–
CCC[N+](CCC)(CCC)CCC,inactive,–
